Our source for the Potency and max activation values is PubChem BioAssay (Tox21).

Molecules are shown by their SMILES. Values without a mark were called inactive. Inconclusive results are not listed. Active and inactive are the calls of the source. Unless noted, calls follow the shape of the dose curve; as a rule, active = well fitted curve in the direction sought with a large enough effect in the repeat runs; inconclusive = weak or mixed curves; inactive = no such curve, though single readings can be large; an effect the other way counts as inactive or inconclusive.

Test [1] in a line: Human pregnane X receptor (PXR) small molecule agonists, qHTS cell viability counter screen (AID 1346977). Also: nearly all actives have a fitted effect of over 50% in size. Also: potency is read from the fitted curve at half-maximal effect. The gist of the method:
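In each well, the PXR reporter HepG2 line was checked for viability: CellTiter-Fluor reagent added 23hr post-dosing, fluorescence read after 1hr incubation at 37C.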
Background: In qHTS, concentration-response curves come from the screen itself.

Test [2] can be described thus: Caspase-3/7 induction in HepG2 cells by small molecules, qHTS assay (AID 1346978). Also: nearly all actives have a fitted effect of over 15% in size. The gist of the method: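 Caspase-3/7 induction was measured by Caspase-Glo 3/7 luminescence (30 min, room temperature) after a 17 hr compound exposure of wild-type HepG2 cells seeded at 2,000 per well and pre-incubated 5 hr.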
Test [3] can be described thus: Caspase-3/7 induction in CHO-K1 cells by small molecules, qHTS cell viability counter screen (AID 1346979). Also: nearly all actives have a fitted effect of over 35% in size. Also: potency is read from the fitted curve at half-maximal effect. The gist of the method: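 Following a 5hr settling period, CHO-K1 cells at 1,500 per well received DMSO-dissolved compounds. Cell viability was quantified 16hr later by CellTiter-Fluor fluorescence, measured after 1hr with reagent at 37C.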
A short description of test [4]: Caspase-3/7 induction in CHO-K1 cells by small molecules, qHTS assay (AID 1346980). Also: nearly all actives have a fitted effect of over 15% in size. The gist of the method:
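Luminescent Caspase-Glo 3/7 read (30min, room temperature) quantified apoptosis induction. Cells were wild-type CHO-K1, treated with compound for 17hr at 37 C and 5% CO2.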

Test [5] in a line: Caspase-3/7 induction in HepG2 cells by small molecules, qHTS cell viability counter screen (AID 1346981). Also: series mostly up to about 92 µM; nearly all actives have a fitted effect of over 30% in size. The gist of the method:
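Viability determined by CellTiter-Fluor fluorescence in HepG2 wells also used for the luminescent Caspase-Glo 3/7 read. Compounds were present for 16 hr at 37 C, 5% CO2 before reagent addition.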

The target of test [6] is Nuclear receptor subfamily 1 group I member 2 (Homo sapiens) (UniProt O75469). The experiment in a line: Human pregnane X receptor (PXR) small molecule agonists, qHTS assay (AID 1346982). Also: nearly all actives have a fitted effect of over 35% in size. Also: potency is read from the fitted curve at half-maximal effect. The method, boiled down: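 Compound-induced hPXR transactivation of a CYP3A4 luciferase reporter was scored in HepG2 PXR-Luc cells over 24 hr at 37 C, 5% CO2, by luminescence.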
Chain of Nuclear receptor subfamily 1 group I member 2 (Homo sapiens) (O75469 whole entry, looked up): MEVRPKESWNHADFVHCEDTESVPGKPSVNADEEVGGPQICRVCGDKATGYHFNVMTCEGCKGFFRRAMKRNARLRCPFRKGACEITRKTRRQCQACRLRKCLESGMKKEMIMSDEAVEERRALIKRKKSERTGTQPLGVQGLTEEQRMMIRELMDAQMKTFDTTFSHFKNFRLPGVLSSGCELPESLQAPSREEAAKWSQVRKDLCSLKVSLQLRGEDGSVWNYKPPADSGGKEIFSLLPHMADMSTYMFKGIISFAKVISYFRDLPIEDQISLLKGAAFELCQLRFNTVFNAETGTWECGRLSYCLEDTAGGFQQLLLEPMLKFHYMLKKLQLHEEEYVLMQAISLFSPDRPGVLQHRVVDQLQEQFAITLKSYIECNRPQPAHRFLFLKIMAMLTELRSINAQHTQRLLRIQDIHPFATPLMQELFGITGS
The target of test [7] is Acetylcholinesterase (Homo sapiens) (UniProt P22303). Kind of test: Acetylcholinesterase (AChE) small molecule antagonists: colormetric cell-based qHTS assay (AID 1347395; calls by dose curve; also: nearly all actives have a fitted effect of over 30% in size). The gist of the method: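 After overnight attachment at 37 C, SH-SY5Y cells get 30 min compound exposure; detection cocktail (acetylthiocholine, DTNB) then incubates 90 min at 37 C, and absorbance reflects AChE-generated thiocholine.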
Chain of Acetylcholinesterase (Homo sapiens) (P22303 whole entry, looked up): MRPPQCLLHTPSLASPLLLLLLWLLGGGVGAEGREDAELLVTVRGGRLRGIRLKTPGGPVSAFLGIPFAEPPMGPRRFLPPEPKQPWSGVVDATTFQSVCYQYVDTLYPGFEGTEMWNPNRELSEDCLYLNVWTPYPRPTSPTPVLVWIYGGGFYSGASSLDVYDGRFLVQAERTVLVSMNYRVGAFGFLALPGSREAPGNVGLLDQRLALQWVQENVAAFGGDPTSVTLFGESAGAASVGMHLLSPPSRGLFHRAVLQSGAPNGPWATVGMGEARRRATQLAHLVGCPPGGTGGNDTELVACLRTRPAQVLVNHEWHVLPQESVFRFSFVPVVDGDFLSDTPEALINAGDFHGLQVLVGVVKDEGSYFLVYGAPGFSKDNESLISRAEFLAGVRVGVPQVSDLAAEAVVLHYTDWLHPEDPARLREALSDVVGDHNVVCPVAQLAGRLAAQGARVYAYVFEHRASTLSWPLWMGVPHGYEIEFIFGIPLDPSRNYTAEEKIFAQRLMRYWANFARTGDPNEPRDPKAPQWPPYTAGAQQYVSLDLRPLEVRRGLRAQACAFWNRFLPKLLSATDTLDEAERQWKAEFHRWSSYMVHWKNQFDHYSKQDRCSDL

The target is the same in test [8]. Kind of test: Acetylcholinesterase (AChE) small molecule antagonists: enzyme-based qHTS assay (AID 1347397; calls by dose curve; also: nearly all actives have a fitted effect of over 55% in size). The settings on record: Potency: AChE enzyme activity inhibition. The gist of the method: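 rhAChE 50 mU/mL (dispensed) + cpd or DMSO, 30 min RT; add DTNB/acetylthiocholine cocktail, 10 min RT; colorimetric thiocholine readout. qHTS, 1536-well format.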

Test [9] shares this target. The experiment in a line: Acetylcholinesterase (AChE) small molecule antagonists: fluorescence cell-based qHTS assay (AID 1347398; calls by dose curve; also: nearly all actives have a fitted effect of over 50% in size). The settings on record: Potency: AChE activity. The method, boiled down:
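Read-out is Thiolite Green fluorescence at Ex/Em = 490/520 nm, formed by reaction with thiocholine released when cellular AChE in SH-SY5Y cells hydrolyzes acetylthiocholine. Compounds were preincubated 30 min at 37 C before substrate.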

Test [10] has the same target. The experiment in a line: Acetylcholinesterase (AChE) small molecule antagonists: enzyme-based qHTS assay with human liver microsomes (AID 1347399; calls by dose curve; also: nearly all actives have a fitted effect of over 60% in size). The settings on record: Potency: qHTS inhibition. The gist of the method:
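Recombinant human AChE (50 mU/mL in the enzyme mix) and human liver microsomes (0.25 mg/mL final) were preincubated with compound and NADPH (0.25 mg/mL final) for 30 min at 37 C. Acetylthiocholine/DTNB was then added; thiocholine was read colorimetrically after 10 min at room temperature.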

Test [11] deals with Cytochrome P450 2D6 (Homo sapiens) (UniProt P10635). Kind of test: Cytochrome P450 Family 2 Subfamily D Member 6 (CYP2D6) small molecule antagonists: luciferase reporter qHTS assay (AID 1671196). Also: nearly all actives have a fitted effect of over 50% in size. Also: potency is read from the fitted curve at half-maximal effect. The gist of the method:
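Each well received CYP2D6 with its proluciferin substrate and chemical, sat 10 min, then got NADPH regeneration solution for 1 h at room temperature. Luminescence in RLU served as the activity measure.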

Test [12] has as its target Cytochrome P450 2C19 (Homo sapiens) (UniProt P33261). Kind of test: Cytochrome P450 Family 2 Subfamily C Member 19 (CYP2C19) small molecule antagonists: luciferase reporter qHTS assay (AID 1671197). Also: nearly all actives have a fitted effect of over 65% in size. Also: potency is read from the fitted curve at half-maximal effect. The method, boiled down: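 P450-Glo CYP2C19 screening system; proluciferin substrate; DMSO compound stocks; 10 min RT preincubation; NADPH regeneration, 1 h at 37C; luciferin detection reagent, 20 min RT; luminescence as RLU.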
(A reporter such as luciferase makes a cellular process visible.)

The target in test [13] is Cytochrome P450 2C9 (Homo sapiens) (UniProt P11712). Kind of test: Cytochrome P450 Family 2 Subfamily C Member 9 (CYP2C9) small molecule antagonists: luciferase reporter qHTS assay (AID 1671198). Also: nearly all actives have a fitted effect of over 50% in size. Also: potency is read from the fitted curve at half-maximal effect. The gist of the method:
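Enzyme-substrate mix preincubated with compound 10 min at room temperature; reaction started with NADPH regeneration solution, 1 h 37C. Luminescent luciferin product read after 20 min detection reagent.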

The target in test [14] is Cytochrome P450 3A4 (Homo sapiens) (UniProt P08684). Kind of test: Cytochrome P450 Family 3 Subfamily A Member 4 (CYP3A4) small molecule antagonists: luciferase reporter qHTS assay (AID 1671201). The gist of the method: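 CYP3A4 activity was followed with a P450-Glo proluciferin substrate. Test compounds in DMSO were preincubated 10 min; NADPH regeneration then ran 1 h, and light output was read 20 min after detection reagent.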
Chain of Cytochrome P450 3A4 (Homo sapiens) (P08684 whole entry, looked up): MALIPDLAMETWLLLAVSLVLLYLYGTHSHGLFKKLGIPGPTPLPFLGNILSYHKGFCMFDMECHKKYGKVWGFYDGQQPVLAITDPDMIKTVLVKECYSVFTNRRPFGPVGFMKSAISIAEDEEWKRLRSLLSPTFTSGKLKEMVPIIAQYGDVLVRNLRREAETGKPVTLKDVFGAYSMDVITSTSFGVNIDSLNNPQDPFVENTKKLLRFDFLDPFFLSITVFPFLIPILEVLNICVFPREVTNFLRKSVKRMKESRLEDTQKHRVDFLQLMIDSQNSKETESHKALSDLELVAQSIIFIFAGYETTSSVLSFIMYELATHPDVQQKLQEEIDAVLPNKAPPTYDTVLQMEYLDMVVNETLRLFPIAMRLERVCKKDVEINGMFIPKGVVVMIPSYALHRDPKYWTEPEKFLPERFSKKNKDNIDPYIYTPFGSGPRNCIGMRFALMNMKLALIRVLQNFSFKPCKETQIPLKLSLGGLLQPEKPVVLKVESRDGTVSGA

The target in test [15] is Nuclear receptor subfamily 1 group I member 2 (Rattus norvegicus) (UniProt Q9R1A7). Kind of test: Rat pregnane X receptor (rPXR) activation by small molecules, qHTS assay (AID 1346983). Also: nearly all actives have a fitted effect of over 20% in size. The settings on record: rPXR luciferase reporter cells, One-Glo luminescence, 24 h; max activation: active compounds read high. The gist of the method:
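Luminescent readout (One-Glo luciferase, 30 min room temperature) followed 24 hr compound treatment at 37 C of rPXR cells plated 2,000 per well and preincubated 5hr; qHTS format with compounds delivered in DMSO.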

Test [16] addresses Voltage-gated inwardly rectifying potassium channel KCNH2 (Homo sapiens) (UniProt Q12809). The experiment in a line: Human Ether-a-go-go-Related Gene (hERG) channel small molecule antagonists: fluorescence cell-based qHTS assay (AID 1671200). The gist of the method: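 In this thallium-flux screen, overnight-cultured U2OS cells bearing the channel are dye-loaded in darkness for an hour, rested 10 min at room temperature, and then monitored kinetically at 480/540 nm for two minutes post-stimulus.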

Test [17] has as its target Cytochrome P450 1A2 (Homo sapiens) (UniProt P05177). The experiment in a line: Cytochrome P450 Family 1 Subfamily A Member 2 (CYP1A2) small molecule antagonists: luciferase reporter qHTS assay (AID 1671199). Also: nearly all actives have a fitted effect of over 50% in size. Also: potency is read from the fitted curve at half-maximal effect. The gist of the method:
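Enzymatic CYP1A2 assay, human, luminescent: 10 min compound–enzyme–substrate preincubation, 1 h NADPH-dependent turnover, 20 min detection step, room temperature throughout. Reduced light indicates lower CYP1A2 activity.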
% is scaled to controls: 0 for no effect and ±100 for the full control effect.

Chain of Cytochrome P450 2C19 (Homo sapiens) (P33261 whole entry, looked up): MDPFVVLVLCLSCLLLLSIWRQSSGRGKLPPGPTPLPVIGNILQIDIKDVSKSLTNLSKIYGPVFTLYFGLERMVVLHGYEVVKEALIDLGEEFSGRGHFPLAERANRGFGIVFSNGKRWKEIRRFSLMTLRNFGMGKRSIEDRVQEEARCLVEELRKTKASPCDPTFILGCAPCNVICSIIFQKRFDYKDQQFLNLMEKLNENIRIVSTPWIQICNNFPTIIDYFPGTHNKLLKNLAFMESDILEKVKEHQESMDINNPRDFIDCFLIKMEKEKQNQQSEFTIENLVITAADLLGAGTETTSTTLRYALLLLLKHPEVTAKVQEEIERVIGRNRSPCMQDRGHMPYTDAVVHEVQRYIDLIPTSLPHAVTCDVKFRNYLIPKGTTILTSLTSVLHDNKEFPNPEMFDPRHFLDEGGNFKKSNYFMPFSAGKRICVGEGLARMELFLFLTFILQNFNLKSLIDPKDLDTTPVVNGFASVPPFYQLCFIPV
Chain of Voltage-gated inwardly rectifying potassium channel KCNH2 (Homo sapiens) (Q12809 whole entry, looked up): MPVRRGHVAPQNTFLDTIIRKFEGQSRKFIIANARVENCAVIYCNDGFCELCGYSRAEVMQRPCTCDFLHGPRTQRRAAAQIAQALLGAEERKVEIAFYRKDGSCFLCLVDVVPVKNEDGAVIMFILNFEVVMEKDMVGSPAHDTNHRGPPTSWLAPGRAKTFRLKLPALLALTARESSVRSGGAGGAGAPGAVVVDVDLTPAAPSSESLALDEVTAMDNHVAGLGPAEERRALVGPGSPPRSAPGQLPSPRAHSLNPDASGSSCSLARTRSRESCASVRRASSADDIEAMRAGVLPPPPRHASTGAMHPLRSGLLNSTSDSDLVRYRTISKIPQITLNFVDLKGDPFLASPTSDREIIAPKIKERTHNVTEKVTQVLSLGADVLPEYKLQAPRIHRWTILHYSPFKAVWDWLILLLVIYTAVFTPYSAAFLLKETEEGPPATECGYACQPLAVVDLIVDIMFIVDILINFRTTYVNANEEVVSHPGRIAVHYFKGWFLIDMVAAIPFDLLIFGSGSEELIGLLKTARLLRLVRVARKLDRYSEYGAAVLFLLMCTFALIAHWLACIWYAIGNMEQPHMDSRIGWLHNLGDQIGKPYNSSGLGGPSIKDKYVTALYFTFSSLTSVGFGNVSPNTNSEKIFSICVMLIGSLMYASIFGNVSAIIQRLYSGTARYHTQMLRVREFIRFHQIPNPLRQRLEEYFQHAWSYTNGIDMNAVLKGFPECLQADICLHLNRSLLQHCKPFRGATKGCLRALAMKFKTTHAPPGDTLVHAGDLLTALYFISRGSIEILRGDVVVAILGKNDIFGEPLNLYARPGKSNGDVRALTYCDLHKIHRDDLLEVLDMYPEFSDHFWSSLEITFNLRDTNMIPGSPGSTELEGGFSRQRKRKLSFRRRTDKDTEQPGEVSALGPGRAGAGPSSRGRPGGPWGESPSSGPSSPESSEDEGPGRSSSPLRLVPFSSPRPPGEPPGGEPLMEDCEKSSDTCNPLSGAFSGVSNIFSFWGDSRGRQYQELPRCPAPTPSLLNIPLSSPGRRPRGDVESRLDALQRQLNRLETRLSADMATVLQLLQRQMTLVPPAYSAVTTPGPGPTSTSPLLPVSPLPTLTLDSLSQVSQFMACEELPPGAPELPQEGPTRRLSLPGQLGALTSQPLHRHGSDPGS
Chain of Cytochrome P450 2D6 (Homo sapiens) (P10635 whole entry, looked up): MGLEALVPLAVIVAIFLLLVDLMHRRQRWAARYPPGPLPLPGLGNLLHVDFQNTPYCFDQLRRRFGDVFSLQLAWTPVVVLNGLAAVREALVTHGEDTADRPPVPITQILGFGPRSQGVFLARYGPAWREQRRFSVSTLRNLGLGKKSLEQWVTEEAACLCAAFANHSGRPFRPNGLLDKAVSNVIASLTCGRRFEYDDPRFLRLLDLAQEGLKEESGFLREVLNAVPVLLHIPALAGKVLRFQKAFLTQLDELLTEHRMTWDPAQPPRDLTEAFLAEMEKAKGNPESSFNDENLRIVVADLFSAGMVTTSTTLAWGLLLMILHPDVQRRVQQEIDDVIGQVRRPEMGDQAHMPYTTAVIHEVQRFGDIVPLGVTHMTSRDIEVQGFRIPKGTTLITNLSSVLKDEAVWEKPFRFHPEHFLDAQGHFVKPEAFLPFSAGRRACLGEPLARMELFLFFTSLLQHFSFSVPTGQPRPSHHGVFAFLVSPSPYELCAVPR
Chain of Cytochrome P450 1A2 (Homo sapiens) (P05177 whole entry, looked up): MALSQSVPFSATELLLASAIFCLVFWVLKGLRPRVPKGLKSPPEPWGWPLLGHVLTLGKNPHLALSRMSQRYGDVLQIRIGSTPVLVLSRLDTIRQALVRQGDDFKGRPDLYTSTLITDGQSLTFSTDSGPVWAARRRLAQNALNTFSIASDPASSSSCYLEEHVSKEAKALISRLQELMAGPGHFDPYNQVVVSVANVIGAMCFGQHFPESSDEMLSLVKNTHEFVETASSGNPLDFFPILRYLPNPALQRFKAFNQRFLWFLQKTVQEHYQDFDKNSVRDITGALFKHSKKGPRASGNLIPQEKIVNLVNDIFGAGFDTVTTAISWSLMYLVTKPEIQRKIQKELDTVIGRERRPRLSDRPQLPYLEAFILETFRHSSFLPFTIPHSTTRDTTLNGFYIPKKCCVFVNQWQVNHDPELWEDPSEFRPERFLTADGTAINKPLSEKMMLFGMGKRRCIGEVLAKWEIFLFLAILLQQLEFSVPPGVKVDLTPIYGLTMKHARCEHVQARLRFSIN
Chain of Cytochrome P450 2C9 (Homo sapiens) (P11712 whole entry, looked up): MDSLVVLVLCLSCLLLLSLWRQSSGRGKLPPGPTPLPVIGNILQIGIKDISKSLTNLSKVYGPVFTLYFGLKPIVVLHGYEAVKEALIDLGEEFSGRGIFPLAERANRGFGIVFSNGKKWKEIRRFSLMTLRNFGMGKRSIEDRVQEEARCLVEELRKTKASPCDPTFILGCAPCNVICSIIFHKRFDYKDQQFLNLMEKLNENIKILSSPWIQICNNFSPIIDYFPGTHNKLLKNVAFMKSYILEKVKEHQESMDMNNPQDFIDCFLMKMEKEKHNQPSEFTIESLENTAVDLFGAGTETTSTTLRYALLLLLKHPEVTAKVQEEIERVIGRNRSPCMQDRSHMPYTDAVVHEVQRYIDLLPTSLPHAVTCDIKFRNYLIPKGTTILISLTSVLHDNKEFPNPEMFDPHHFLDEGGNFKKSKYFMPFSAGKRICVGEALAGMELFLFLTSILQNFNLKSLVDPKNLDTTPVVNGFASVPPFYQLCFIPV

As to `CCN(C)N=O`, the Potency entry in test [1], in test [2], in test [3], in test [4], in [5] and in [6] was “inactive” throughout. In addition, the Potency entry in test [7], in [8], in [9], in test [10], in [11] and in test [12] was “inactive” in each case. The Potency entry in [13] and in test [14] was “inactive” throughout.
On to `CC(C)N(CCC(C(N)=O)(c1ccccc1)c1ccccn1)C(C)C` (configuration not stated), for which the Potency entry in [1], in test [2], in test [3], in test [4], in [5] and in test [7] was “inactive” in each case. Further, the Potency result in test [8], in test [9] and in test [10] was “inactive” throughout. The max activation in [15] is -7.32%.
Turning to `C/C=C/C=O`, the Potency entry in [1], in [4], in test [5], in test [6], in test [7] and in test [8] was “inactive” in each case. In addition, the Potency entry in test [9], in [10], in test [11] and in test [14] was “inactive” each time. Moreover, the Potency in test [12] was 34 µM (active).
Consider `O=NN1CCNCC1`, for which the Potency entry in test [1], in [4], in test [5], in test [6], in test [7] and in test [8] was “inactive” throughout. The Potency entry in test [9], in test [10], in test [16] and in test [14] was “inactive” throughout. For the same molecule, the Potency in [12] is 44.3 µM (active).
As for `O=C(O)C1(c2ccc3c(c2)OC[C@H](Cc2ccc(-c4ccccc4)cc2)[C@H]3O)CCCC1`, the Potency result in test [2], in [4], in test [5], in test [7], in test [8] and in test [9] was “inactive” in each case. Besides, the Potency entry in [10], in test [11], in [17], in test [16] and in test [14] was “inactive” each time. Besides, in test [13], the Potency was 71 µM (active).
Turning to `O=C(O)C(F)(F)C(F)(F)C(F)(F)C(F)(F)C(F)(F)C(F)(F)C(F)(F)C(F)(F)C(F)(F)F`, the Potency result in test [1], in test [4], in test [5], in [6], in [7] and in [8] was “inactive” in each case. Moreover, the Potency entry in [9], in [10], in [11], in [12], in [17] and in test [16] was “inactive” each time. Further, the Potency result in test [14] is “inactive”. The Potency in test [13] is 2.83 µM (active).
For `Cc1ccc(-c2c(Cl)nc(C#N)n2S(=O)(=O)N(C)C)cc1`, the Potency is 43.2 µM (active) in test [1]; 9.68 µM (active) in [6]; 79.6 µM (active) in [12]; 11.2 µM (active) in test [13]; 22.4 µM (active) in test [17]. Besides, the Potency result in test [2], in [7], in test [8], in test [9], in test [10] and in [11] was “inactive” throughout. Also, the Potency result in [14] is “inactive”.
`O=C(Nc1ccccc1)Nc1ccnc(Cl)c1`: the Potency in test [1] is 43.3 µM (active); in test [3], 48.6 µM (active); in test [6] it was 30.6 µM (active); in [11], 39.9 µM (active); in test [12], 35.6 µM (active); in [13] it was 10 µM (active). Further, the Potency in [17] is 20 µM (active). Also, the Potency entry in test [2], in [4], in test [7], in test [8], in test [9] and in test [10] was “inactive” each time.
